Several values for one entry are separate records, joined by “and”; a condition that tells them apart may be missing. Equal values may be shown once. Compounds without any hit were thinned out: in the full panel of roughly 79,000, 15% have a hit. Some compounds were tested as several samples or in several runs, with calls that do not always agree. Activity calls are given as the source filed them. No stated cut-off is given here; in the data, active means growth inhibition above about 70%; inactive means the rest.
Columns and labels:
[1] = NCI Yeast Anticancer Drug Screen. Data for the rad52 strain (AID 147);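 further: 0% = growth of vehicle-treated control cultures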; conditions: S. cerevisiae rad52 mutant growth inhibition, stronger effect = higher value
Summary of the method: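 The repair-mutant yeast strain was incubated with compounds, then growth was read and inhibition derived relative to vehicle.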

[2] = NCI Yeast Anticancer Drug Screen. Data for the wt1 strain (AID 149);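 further: 0% = growth of vehicle-treated wt1 cultures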; conditions: S. cerevisiae wt1 strain (SPY 50644) growth inhibition, stronger effect = higher value
Summary of the method: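 Measured: growth of wt1 yeast under compound versus vehicle treatment, reported as inhibition.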

[3] = NCI Yeast Anticancer Drug Screen. Data for the rad50EPP+ strain (AID 151);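 further: 0% = growth of vehicle-treated control cultures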; conditions: S. cerevisiae rad50 mutant strain, stronger effect = higher value
Summary of the method: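 Vehicle-normalised growth inhibition; rad50EPP+ yeast strain, altered in DNA damage repair, compound-treated.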

[4] = NCI Yeast Anticancer Drug Screen. Data for the mgt1 strain (AID 153); conditions: S. cerevisiae mgt1 mutant growth inhibition, stronger effect = higher value
Summary of the method: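 Vehicle-normalized growth inhibition is determined in mgt1 yeast, a strain selected for a defined alteration in DNA repair or cell cycle control.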

[5] = NCI Yeast Anticancer Drug Screen. Data for the rad50 strain (AID 155);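 further: 0% = growth of vehicle-only cultures of the same strain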; conditions: S. cerevisiae rad50 strain growth inhibition, stronger effect = higher value
Summary of the method: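 Growth of the mutant yeast was measured after compound exposure and referenced to vehicle-treated cultures.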

[6] = NCI Yeast Anticancer Drug Screen. Data for the mec2-1 strain (AID 157); conditions: S. cerevisiae mec2-1 strain, stronger effect = higher value
Summary of the method: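 Mutant yeast (mec2-1) grown with compound; growth inhibition relative to vehicle control reported.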

[7] = NCI Yeast Anticancer Drug Screen. Data for the rad14 strain (AID 159);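 further: 0% = growth of vehicle-treated control cultures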; conditions: S. cerevisiae rad14 strain growth inhibition, stronger effect = higher value
Summary of the method: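 Here, inhibition of yeast growth was measured after compound exposure, using a strain with a genetic defect in DNA damage repair and vehicle-treated cultures as the reference.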

[8] = NCI Yeast Anticancer Drug Screen. Data for the sgs1 mgt1 strain (AID 161);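 further: 0% = growth of cultures given vehicle only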; conditions: S. cerevisiae sgs1 mgt1 strain, stronger effect = higher value
Summary of the method: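 Growth of a repair-deficient yeast mutant was monitored after compound treatment and expressed as inhibition relative to vehicle-treated cultures.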

[9] = NCI Yeast Anticancer Drug Screen. Data for the CLN2oe strain (AID 163);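 further: 0% = growth of vehicle-only control cultures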; conditions: S. cerevisiae CLN2oe strain, stronger effect = higher value
Summary of the method: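 Compounds are applied to yeast harbouring a defined cell-cycle control change; reduced growth compared with vehicle-treated controls gives the value.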

[10] = NCI Yeast Anticancer Drug Screen. Data for the cln2 rad14 strain (AID 165);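 further: 0% = growth equal to vehicle treated cultures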; conditions: S. cerevisiae cln2 rad14 strain, stronger effect = higher value
Summary of the method: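 Readout is yeast growth inhibition versus vehicle-treated controls, using a strain with cln2 and rad14 alterations exposed to compound.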

[11] = NCI Yeast Anticancer Drug Screen. Data for the bub3 strain (AID 167); conditions: S. cerevisiae bub3 mutant strain, stronger effect = higher value
Summary of the method: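 Whole-cell yeast assay. The mutant strain was incubated with compounds, and growth inhibition was determined by comparison with vehicle-treated cells.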

[12] = NCI Yeast Anticancer Drug Screen. Data for the wt2 strain (AID 169);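 further: 0% = growth of vehicle-treated yeast cultures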; conditions: S. cerevisiae wt2 strain growth inhibition, stronger effect = higher value
Summary of the method: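 Against vehicle-treated controls, the growth of yeast exposed to each compound was compared, and the inhibition was recorded.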

[13] = NCI Yeast Anticancer Drug Screen. Data for the mlh1 strain (AID 171);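 further: 0% = growth of vehicle-treated control cultures of the same strain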; conditions: S. cerevisiae mlh1 strain growth inhibition, stronger effect = higher value
Summary of the method: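 Measured: yeast growth. Reference: vehicle-treated controls. Organism: strain with a defined alteration affecting DNA damage repair or cell cycle control, treated with compound.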

[14] = NCI Yeast Anticancer Drug Screen. Data for the sgs1 strain (AID 173);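 further: 0% = growth of vehicle-only control cultures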; conditions: S. cerevisiae sgs1 mutant, stronger effect = higher value
Summary of the method: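 Each compound was added to cultures of the altered yeast strain. Growth was recorded, and inhibition was derived by comparison with vehicle controls.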

[15] = NCI Yeast Anticancer Drug Screen. Data for the mlh1 rad18 strain (AID 175); conditions: S. cerevisiae mlh1 rad18 strain growth inhibition, stronger effect = higher value
Summary of the method: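 Genetically defined yeast (DNA repair-deficient) exposed to compounds; growth inhibition determined relative to vehicle.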

[16] = at 5.0 µM (retest, dose inferred, filed as 0.5)
[17] = at 50.0 µM (retest, dose inferred, filed as 5.0)

Measured: growth inhibition

O=C1NC(=S)NC(=O)C1=Cc1ccc([N+](=O)[O-])o1
inactive: [1]; at 1.2 µM -50% | [1]; at 3.7 µM -58% | [1]; at 11.0 µM -6% | [1]; at 33.0 µM 57% | [2]; at 1.2 µM -18% | [2]; at 3.7 µM -4% | [2]; at 11.0 µM -1% | [2]; at 33.0 µM -1% | [2]; at 100.0 µM 6% | [3]; at 1.2 µM 11% | [3]; at 3.7 µM 23% | [3]; at 11.0 µM 61% | [4]; at 1.2 µM 15% | [4]; at 3.7 µM 20% | [4]; at 11.0 µM 41% | [4]; at 33.0 µM 58% | [5]; at 1.2 µM 12% | [5]; at 3.7 µM 17% | [5]; [16] 25% | [5]; at 11.0 µM 36% | [5]; at 33.0 µM 66% | [5]; [17] 69% | [6]; at 1.2 µM -16% | [6]; at 3.7 µM -20% | [6]; [16] -19% | [6]; at 11.0 µM -12% | [6]; at 33.0 µM 0% | [6]; [17] -4% | [6]; at 50.0 µM 3.2% | [7]; at 1.2 µM 5% | [7]; at 3.7 µM -10% | [7]; at 11.0 µM -7% | [7]; at 33.0 µM 16% | [7]; at 100.0 µM 36% | [8]; [16] 1% | [8]; [17] 36% | [8]; at 50.0 µM 48% | [9]; at 1.2 µM 9% | [9]; at 3.7 µM -1% | [9]; at 11.0 µM 5% | [9]; at 33.0 µM -9% | [10]; [16] 16% | [10]; [17] 35% | [10]; at 50.0 µM 16.7% | [11]; at 1.2 µM 11% | [11]; at 3.7 µM -9% | [11]; [16] 2% | [11]; at 11.0 µM -24% | [11]; at 33.0 µM -28% | [11]; [17] 10% | [11]; at 50.0 µM 4.45% | [11]; at 100.0 µM 53% | [12]; at 1.2 µM -20% | [12]; at 3.7 µM -12% | [12]; at 11.0 µM 2% | [12]; at 33.0 µM -8% | [12]; at 100.0 µM 64% | [13]; at 1.2 µM 15% | [13]; at 3.7 µM 33% | [13]; at 11.0 µM 21% | [13]; at 33.0 µM 41% | [14]; at 1.2 µM -11% | [14]; at 3.7 µM 2% | [14]; at 11.0 µM 10% | [14]; at 33.0 µM 32% | [14]; at 100.0 µM 54% | [15]; [16] -15% | [15]; [17] 2% | [15]; at 50.0 µM 64%
active: [1]; at 100.0 µM 85% | [3]; at 33.0 µM 87% | [3]; at 100.0 µM 92% | [4]; at 100.0 µM 79% | [5]; at 50.0 µM 77.6% | [5]; at 100.0 µM 87% | [6]; at 100.0 µM 87% | [9]; at 100.0 µM 82% | [13]; at 100.0 µM 81%

C/C(=N\O)c1ccc2ccc3ccccc3c2c1
85% (active) and 65% (inactive): [5]; [17]
active: [1]; at 33.0 µM 95% | [1]; at 100.0 µM 95% | [2]; at 100.0 µM 93% | [3]; at 11.0 µM 74% | [3]; at 33.0 µM 90% | [3]; at 100.0 µM 94% | [4]; at 100.0 µM 94% | [5]; at 33.0 µM 95% | [5]; at 50.0 µM 96.3% and 78.3% | [5]; at 100.0 µM 97% | [6]; at 100.0 µM 94% | [7]; at 100.0 µM 94% | [8]; at 50.0 µM 93.1% and 80.3% | [9]; at 100.0 µM 87% | [11]; at 33.0 µM 78% | [11]; [17] 72% | [11]; at 100.0 µM 94% | [12]; at 100.0 µM 92% | [13]; at 100.0 µM 90% | [14]; at 33.0 µM 80% | [14]; at 100.0 µM 95% | [15]; at 50.0 µM 96.2% and 82.8%
94.5% (active) and 56.8% (inactive): [11]; at 50.0 µM
77.6% (active) and 30.2% (inactive): [10]; at 50.0 µM
93.7% (active) and 7.85% (inactive): [6]; at 50.0 µM
75% (active) and 64% (inactive): [15]; [17]
inactive: [1]; at 1.2 µM -2% | [1]; at 3.7 µM 11% | [1]; at 11.0 µM 49% | [2]; at 1.2 µM -4% | [2]; at 3.7 µM -5% | [2]; at 11.0 µM -9% | [2]; at 33.0 µM 7% | [3]; at 1.2 µM 12% | [3]; at 3.7 µM 35% | [4]; at 1.2 µM 1% | [4]; at 3.7 µM 0% | [4]; at 11.0 µM 2% | [4]; at 33.0 µM 37% | [5]; at 1.2 µM 4% | [5]; at 3.7 µM 12% | [5]; [16] -142% and 7% | [5]; at 11.0 µM 68% | [6]; at 1.2 µM 0% | [6]; at 3.7 µM 1% | [6]; [16] -43% and -1% | [6]; at 11.0 µM 15% | [6]; at 33.0 µM 30% | [6]; [17] -2% and 31% | [7]; at 1.2 µM 2% | [7]; at 3.7 µM 12% | [7]; at 11.0 µM 22% | [7]; at 33.0 µM 41% | [8]; [16] -60% and 0% | [8]; [17] 53% and 65% | [9]; at 1.2 µM -1% | [9]; at 3.7 µM 2% | [9]; at 11.0 µM 6% | [9]; at 33.0 µM 28% | [10]; [16] -49% and -8% | [10]; [17] 12% and 31% | [11]; at 1.2 µM 4% | [11]; at 3.7 µM 3% | [11]; [16] -50% and 1% | [11]; at 11.0 µM 29% | [12]; at 1.2 µM -1% | [12]; at 3.7 µM -1% | [12]; at 11.0 µM 0% | [12]; at 33.0 µM 35% | [13]; at 1.2 µM 3% | [13]; at 3.7 µM -3% | [13]; at 11.0 µM 7% | [13]; at 33.0 µM 61% | [14]; at 1.2 µM -2% | [14]; at 3.7 µM -3% | [14]; at 11.0 µM 33% | [15]; [16] -113% and 3%
